Screening data deposited in PubChem by several laboratories.
A selection: hits, their analogues and other compounds. The true share with any hit is near 5.9%.
PRMT1 inh: PRMT1 (human) inhibition, primary screen | actives 1.3% (n = 370,000) | Q99873 | recombinant PRMT1, activity-based probe fluorescence polarization | inhibition, % at 2.79 µM;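 active = inhibition above about 21% made by adding two undisclosed values, limit read from the data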
rCAG binder: r(CAG) repeat RNA binding | TO-PRO-1 dye displacement fluorescence | inhibition, % at 3 µM | actives 1.3% (n = 370,000);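 active = inhibition above the plate cutoff, the mean of all test compounds on that plate plus 3 SD, cut at about 35% in these data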;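 also: higher means more dye released from RNA so lower well fluorescence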
ABHD5 PLIN5 PPI: ABHD5-PLIN5 protein interaction inhibition | Split G. princeps luciferase complementation, luminescence, 4 h | actives 0.78% (n = 360,000) | Q00G26+Q8WTS1 | AID 602281 | inhibition, % at 4 µM;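 active = inhibition above the mean inhibition across every tested compound plus 3 SD, cut at about 22% in these data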
Target sequence (Q00G26 whole entry, looked up): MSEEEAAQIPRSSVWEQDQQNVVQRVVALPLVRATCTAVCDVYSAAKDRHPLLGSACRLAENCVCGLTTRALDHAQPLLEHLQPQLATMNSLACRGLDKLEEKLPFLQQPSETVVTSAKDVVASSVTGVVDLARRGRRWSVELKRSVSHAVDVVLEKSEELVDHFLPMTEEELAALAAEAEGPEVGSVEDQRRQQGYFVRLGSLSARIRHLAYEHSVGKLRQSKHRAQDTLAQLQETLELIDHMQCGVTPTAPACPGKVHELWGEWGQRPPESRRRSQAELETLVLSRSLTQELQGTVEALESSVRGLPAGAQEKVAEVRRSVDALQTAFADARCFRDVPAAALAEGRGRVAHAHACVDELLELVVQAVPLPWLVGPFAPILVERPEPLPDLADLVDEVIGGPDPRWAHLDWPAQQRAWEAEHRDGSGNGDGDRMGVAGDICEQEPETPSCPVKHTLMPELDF
Target sequence (Q8WTS1 whole entry, looked up): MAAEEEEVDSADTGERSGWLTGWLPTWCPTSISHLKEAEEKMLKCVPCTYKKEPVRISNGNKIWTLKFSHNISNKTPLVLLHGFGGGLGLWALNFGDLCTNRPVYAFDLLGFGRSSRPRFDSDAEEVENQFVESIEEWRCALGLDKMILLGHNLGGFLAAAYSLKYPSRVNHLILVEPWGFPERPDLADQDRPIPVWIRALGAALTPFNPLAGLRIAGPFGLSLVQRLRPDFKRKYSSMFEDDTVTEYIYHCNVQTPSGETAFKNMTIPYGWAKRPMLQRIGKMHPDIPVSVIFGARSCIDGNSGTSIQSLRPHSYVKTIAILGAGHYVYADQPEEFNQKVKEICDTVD
Rtt109 Vps75: inhibitors of Candida albicans Rtt109/Vps75 histone acetyltransferase. Q5AAJ8. purified Rtt109/Vps75, ThioGlo CoA-SH fluorescence, 4 h. inhibition, % at 34.9 µM. actives 0.16% (n = 330,000). AID 540336;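 active = inhibition of at least 50% in every replicate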
LANA-H2B inh: blocks KSHV LANA binding to histone H2A/H2B; cell-free LANA-H2A/H2B peptide, fluorescence polarization; inhibition, % (no concentration beside the values); actives 0.6% (n = 320,000); AID 2629; in the data active = inhibition mostly above about 10%, no sharp cut-off; inactive = mostly below about 6.7%
ALR inh: blocks human ALR sulfhydryl oxidase activity | P55789 | purified ALR, DTT oxidation, H2O2 HRP-luminol luminescence | inhibition, % (no concentration beside the values) | actives 3.8% (n = 290,000) | AID 485317;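 active = mean replicate inhibition above about 79%, with every replicate also reaching it, limit read from the data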
A number is an active result; n = inactive; x = no result given.

SMILES	PRMT1 inh	rCAG binder	ABHD5 PLIN5 PPI	Rtt109 Vps75	LANA-H2B inh	ALR inh
CN(Cc1ccccc1)C(=O)OCc1cn(Cc2ccc(C(F)(F)F)cc2)nn1	n	n	x	x	x	x
COc1cc2c(cc1NC(=O)C(Cl)Cl)-c1ccc(NC(=O)C(Cl)Cl)cc1C2	n	n	n	n	x	x
CN1C(=O)c2cc(NC(=O)c3ccccc3)ccc2OC[C@H]2O[C@@H](CC(=O)NCC3CC3)CC[C@@H]21	n	n	x	x	x	x
CC(=O)Nc1ccc(S(=O)(=O)Nc2cccc3[nH]ncc23)cc1	n	n	n	n	n	n
CCCN(Cc1ccc(N(C)C)cc1)CC1CC1	n	n	n	n	n	n
O=C(CCl)NN=C(c1ccccc1)c1ccccc1	n	n	n	n	n	94
O=C1OCC/C1=C1/NCCNC1=O	n	n	n	x	x	x
Cc1ccc(C(=O)O)cc1NC(=O)CSc1nnc(-c2ccccc2F)n1C1CCCCC1	n	n	n	n	n	n
Cc1ccccc1OCC(=O)NCC(=O)OCC(=O)c1ccc([N+](=O)[O-])cc1	24	n	n	130	n	97
CCCCCCCCN1C(=O)[C@H](CC(=O)NCc2ccccc2)C[C@@]2(C(=O)OC)CCCCC=C12	n	n	n	x	x	x
COc1cccc(/C=N/n2c(-c3n[nH]c4c3CCC4)n[nH]c2=S)c1OC	n	n	n	n	n	n
COc1ccc(CNC(=O)c2ccc3c(c2)N(C)C(=O)CS3=O)cc1 (stereo not given)	22.4	n	n	n	n	n
CCOC(=O)c1cc2c(c(-c3cccc(C#Cc4ccc(OC)c(OC)c4)c3)n1)[C@@H](CCO)N(S(=O)C(C)(C)C)C2 (stereo not given in full)	n	n	n	x	x	x
C[C@H]1O[C@H]1P(=O)(O)O	n	n	n	n	33.4	x
O=C(Cc1ccc(S(=O)(=O)N2CCOCC2)s1)Nc1ccccc1Br	n	n	n	n	n	n
Cc1cc(C)nc(/N=c2/ssnc2Cl)c1	n	n	n	n	n	x
C[C@]12c3[nH]c4ccccc4c3CCN1C(=O)C(CC(=O)NCc1ccco1)C[C@@H]2C(=O)N1CCOCC1 (stereo not given in full)	n	n	n	n	94.0	n
Cc1cc(NC(=O)Cc2cn(C)c3ccccc23)ccc1Nc1cccnc1	n	n	x	x	x	x
Cc1ccc(NC(=O)CN(C)C(=O)c2cc3c(s2)CCCCC3)cc1	n	n	n	n	21.4	n
CCN(CCCNS(=O)(=O)c1ccc2c(c1)oc(=O)n2C)c1cccc(C)c1	n	n	n	n	n	97
O=C1N(c2ccccc2)CCN1c1ccccc1	n	n	n	n	n	x
O=C(OCc1ccccc1)N1CCC2CC1c1ccc(-c3cccc(F)c3)cc12 (stereo not given)	n	n	n	x	x	x
CC(=O)C1=C(O)C(=O)N(c2ccc(Br)cn2)C1c1cccc([N+](=O)[O-])c1 (stereo not given)	n	n	n	n	n	89.1
Cc1cccc(-c2nc(CSCC(=O)NCc3cccs3)c(C)o2)c1	n	n	n	n	n	98
COc1cccc(OCc2cc(/C=N/n3cncn3)ccc2OC)c1	n	n	n	n	n	n
SMILES	PRMT1 inh	rCAG binder	ABHD5 PLIN5 PPI	Rtt109 Vps75	LANA-H2B inh	ALR inh
Cc1cc(NC(=O)CSc2nc(C)c(C)n2CC(C)C)no1	n	n	n	n	n	93
CCOC(=O)C1(C)/C(=N/Nc2cccc(Cl)c2)C(=O)C(=O)N1c1ccccc1 (stereo not given)	n	n	n	n	n	x
Cc1ccc(S(=O)(=O)n2nccc2-c2c(-c3ccc(Cl)cc3)noc2C)cc1	n	n	n	n	17	x
CCOC(=O)CC[C@H]1CC[C@]2(CCCN(C(=O)C(C)(C)C)C2)O1	n	n	x	x	x	x
CC(C)CSc1n[nH]c(=S)s1	n	n	n	n	n	n
CCc1cc(-c2[nH]ncc2-c2ccc3c(c2)OCO3)c(O)cc1O	n	n	n	n	-8.4	n
COc1ccc(-c2nc3n(n2)C(c2ccccc2)C2=C(CCCC2=O)N3)cc1OC (stereo not given)	n	n	n	n	n	96.7
Cc1csc(NC(=O)CSc2nnc(C)c(=O)n2N)n1	n	n	n	n	n	99
O=C(CCSCc1ccc(Cl)cc1)NCCc1ccccc1	n	n	n	n	n	n
COC(=O)c1sc(NC(=O)c2ccc3c(c2)OCO3)c(C#N)c1C	n	n	n	n	x	x
CCOC(=O)c1[nH]c2ccccc2c1N=CN(C)C	n	n	n	n	n	99.0
COc1cc(C(=O)N/N=C/c2cn(Cc3ccccc3)c3ccccc23)ccc1O	n	n	n	n	n	85
O=C(CSc1nc2ccccc2s1)Nc1ncccn1	n	n	n	n	n	98.1
CCOc1ccc(Br)cc1S(=O)(=O)Nc1ccc(C(=O)Nc2ccccc2OC)cc1	n	n	n	n	n	n
COc1cc(-c2nc(C(=O)NCC3CCCO3)cc3c2[nH]c2ccccc23)cc(OC)c1OC (stereo not given)	n	n	n	n	n	99.2
COc1ccc(CCNC(=O)CN2CCOc3ccccc32)cc1OC	n	n	n	n	n	n
C/C=C/C(=O)Nc1nnc(-c2ccccc2C)s1	n	n	n	n	n	98
Cc1ccn2nc(C(=O)OCC(=O)N(CC(C)C)C3CCS(=O)(=O)C3)nc2n1 (stereo not given)	n	n	n	n	80.3	n
Cc1[nH]nc2c1C(c1cn[nH]c1-c1ccc(F)cc1)C(C#N)=C(N)O2 (stereo not given)	n	n	n	n	n	92
O=C1c2c([N+](=O)[O-])cc([N+](=O)[O-])cc2S(=O)N1Cc1ccccc1 (stereo not given)	21	n	n	x	n	n
CC(C)(C)NC(=O)CSc1nc(Cc2ccccc2)nc2ccccc12	n	n	n	n	n	98
N#CC(c1nc2ccccc2nc1N1CCCC1)S(=O)(=O)c1ccccc1 (stereo not given)	n	n	n	n	17	n
Fc1ccccc1N1CCN(Cc2nc(-c3ccccc3)no2)CC1	n	n	n	n	n	n
O=C1CS/C(=N/N=C\c2ccn[nH]2)N1	n	n	n	x	n	81.9
Clc1cccc(OCCN2CCN(CCOc3cccc(Cl)c3)CC2)c1	n	n	23	n	n	x
O=C(CC(Nc1ccccc1Cl)C(=O)OCC(=O)c1cccs1)c1ccccc1 (stereo not given)	21.2	n	n	n	n	n
Cc1nnc(SCC(=O)Nc2ccc(F)cc2)n(N)c1=O	n	n	n	n	n	n
NC(=O)C1CCN(C(=O)COc2ccc(S(=O)(=O)NC3CCCC3)cc2)CC1	n	n	n	n	n	n
